# Compound activity (PubChem)
# PINK1 modulator: PINK1 expression modulation; PINK1 immunofluorescence, high-content cytometry, 24 h; AID 624263; Potency, µM (titrated, usually from 76.6 µM), for inactives: top-dose activation (PINK1 increase), actives largely listed as activators; hit rate 0.2% among 410,000; active = well fitted activation curve with a large enough effect; inconclusive = small, poorly fitted or top-dose-only effect; cell line not stated here; note: potency is the fitted concentration of half-maximal effect; % of control where 0% means no effect; nearly all actives have a fitted effect of over 65% in size
#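 Stable cell line treated 24 h with compounds at 5 concentrations (CCCP controls), then fixed and immunostained for PINK1 plus nuclear and cell stains; PINK1 immunofluorescence quantified by laser-scanning microplate cytometry.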
# SW480 rereplic: induces DNA re-replication in SW480 colon adenocarcinoma cells; SW480 DNA re-replication, Hoechst DNA content imaging, 48 h; Potency, µM (series often up to 46.1 µM), without a hit: top-dose re-replication activation, usual class: activators; hit rate 1.8% among 340,000; AID 624297; note: potency is the fitted concentration of half-maximal effect; % of control where 0% means no effect; nearly all actives have a fitted effect of over 55% in size
#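 Quantitative HTS format with DMSO vehicle controls; 48 hr drug incubation at 37 C, then 40 min Hoechst staining and scanning imager measurement at 405 nm excitation.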
# IL-1B inflam inh: blocks inflammasome-driven IL-1 beta release. AID 743279. hit rate 4.7% among 360,000. THP-1 LPS/ATP IL-1B secretion, AlphaLISA, 16 h; active compounds read low. activity change, % at 57.5 µM; in the data active = activity change below about -50%; inconclusive = mostly about -30% to -49%; note: % is set by controls: 0 for no effect and ±100 for the full control effect
#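 THP-1 cells pretreated 1 hr with compounds (up to 57.5 uM final), then stimulated with LPS (250 ng/mL final) plus ATP (1.25 mM final); secreted IL-1B measured by AlphaLISA after 16 hr, decreased signal indicating inhibition.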
# ATXN viability: reduces viability in counter-screen for ATXN expression inhibitors; Potency, µM (titrated, usually from 56.7 µM), most hits filed as cytotoxic; S2 cells (HEK-293 line with an ATXN2-luciferase reporter) viability, CellTiter-Fluor protease fluorescence, 24 h; AID 651635; hit rate 0.49% among 400,000; note: potency is the fitted concentration of half-maximal effect; nearly all actives have a fitted effect of over 40% in size
# ATXN2 expr inh: reduces ATXN2 reporter expression in HEK-293 cells; Potency, µM (series often up to 57 µM), for the others: at the highest dose activity change, negative = inhibition, usual class: inhibitors; HEK-293 ATXN2-luciferase reporter, luminescence, 24 h; AID 1745845; hit rate 0.72% among 360,000; note: potency is the fitted concentration of half-maximal effect; % is set by controls: 0 for no effect and ±100 for the full control effect; nearly all actives have a fitted effect of over 55% in size
#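 ATXN2-luciferase reporter cells (luciferase flanked by upstream and downstream ATXN2 gene portions) were treated 24 h at 37 °C with compounds at up to 57 uM. SteadyGlo luminescence gave expression; GF-AFC fluorescence gave viability.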
# MCF10A rereplic: induces DNA re-replication in MCF 10a normal breast cells; MCF 10A DNA re-replication, Hoechst nuclear intensity, 48 h; Potency, µM (series often up to 46.1 µM), inactives show at the highest dose activity, positive = re-replication, hits mostly activators; hit rate 2.9% among 350,000; AID 624296; note: potency is the fitted concentration of half-maximal effect; % of control where 0% means no effect; nearly all actives have a fitted effect of over 50% in size
# Numbers without * were called inactive; i = inactive; ? = inconclusive; · = not tested or not shown; [ ] = dose if it differs, or a comment. The list is not random: actives were taken first. Their share in the collection is about 7.1%. Unless noted, calls come from the whole dose curve; as a rule, active = well fitted curve in the direction sought with a large enough effect; inconclusive = small, poorly fitted or top-dose-only effect, or another doubt; inactive = no such curve, though single readings can be large; an effect the other way counts as inactive or inconclusive.
SMILES,PINK1 modulator,SW480 rereplic,IL-1B inflam inh,ATXN viability,ATXN2 expr inh,MCF10A rereplic
Cn1c(-c2cccc(Br)c2)cnc1NCc1ccccc1O,5%,-3%,-69*,i,-2%,16%
Cc1ccc(S(=O)(=O)NCC(=O)NCC(=O)N(C)Cc2ccc3ccccc3c2)cc1C,2%,9%,-52*,i,?,?
CCN(CC)CCN(Cc1cc2cccc(C)c2[nH]c1=O)C(=S)Nc1ccccc1,2%,-2%,-80*,i,4%,1%
O=C(Nc1cccc(C(=O)OCc2cc(=O)n3c4c(sc3n2)CCCC4)c1)c1cccc(F)c1,-2%,·,·,·,·,·
O=C(O)c1cccc(NC2=C(Cl)C(=O)c3ccccc3C2=O)c1,-2%,?,-65*,25µM*,?,?
Cc1ccc(-n2nnnc2CNC(=O)c2ccc(F)cc2)cc1C,0%,·,·,·,·,·
O=C(NCc1ccccc1)C(c1ccccc1)n1c(C2CC2)nc2ccccc21 (stereo unspecified),·,·,-8,·,·,·
CCCCC(=O)Nc1nnc(SCC(=O)NC2CCCC2)s1,3%,-1%,22,i,0%,9%
COc1ccc(C(OCC(O)CNCCc2ccc(S(N)(=O)=O)cc2)c2ccc(OC)cc2)cc1 (stereo unspecified),5%,29%,-68*,i,-15%,3%
O=C(NCCSCc1c(F)cccc1Cl)Nc1ccccc1,-2%,2%,-75*,i,-4%,?
COC(=O)c1ccc(/C=C2\SC(=S)N(CCCC(=O)N3CCOCC3)C2=O)cc1,2%,-20%,-8,i,12%,-23%
CCCCOCCCNC(=O)C[C@@H]1C[C@@]2(C(=O)OCC)CCC=C2N(Cc2cccc3ccccc23)C1=O,6%,·,-67*,?,?,·
COc1ccc(N2CCCC2)c(NC(=O)c2ccc([N+](=O)[O-])o2)c1,-4%,?,-71*,?,-39%,?
COc1ccc(C(=O)/C=C/c2ccc(OC3CSC3)cc2)cc1OC,-4%,?,-88*,i,?,?
Oc1c(N=Nc2nn[nH]n2)ccc2ccccc12,4%,·,103,22µM*,-32%,·
O=C(Cn1c2ccccc2c(=O)c2ccccc21)Nc1cccc(F)c1,6%,18µM*,13,i,·,12µM*
CC(C)(C)c1ccc(OCCC(=O)OCC(=O)NC(=O)NC2CCCC2)cc1,8%,-118%,-86*,i,-30%,?
O=C(OCc1ccco1)c1ccc2c(c1)N(Cc1cccc(F)c1)C(=O)c1ccccc1S2,1%,·,·,i,11%,·
COc1ccc([N+](=O)[O-])cc1NC(=O)Cc1ccc(C)cc1,3%,-2%,-8,i,-2%,6%
C[C@H](CO)N1C[C@H](C)[C@@H](CN(C)C(=O)Nc2ccc3c(c2)OCO3)Oc2c(NS(=O)(=O)c3ccc(F)cc3)cccc2C1=O,1%,0%,15,i,13%,-2%
CC(C)Oc1ccc(F)cc1-c1cc(C(=O)Nc2ccccc2)[nH]n1,4%,·,-69*,i,19%,·
O=C1C=C(Nc2cccnc2)c2ccccc2C1=O,-1%,6.5µM*,-70*,·,?,9.2µM*
CN(C)/C=N/C(=S)Nc1cc(Cl)cc(Cl)c1,0%,-3%,-2,·,-33%,-4%
CCc1nc2ccccc2n2c(-c3ccccc3)c3c(=O)n(C)c(=O)n(C)c3c12,1%,·,·,i,-1%,·
CCn1c(CNC(=O)c2ccc(OC)cc2)nnc1SCC(=O)Nc1ccc(C)cc1,2%,·,·,?,-3%,·
OC(c1ccc2c(c1)CN(Cc1cccc3nccnc13)CCO2)C1CCCCC1 (stereo unspecified),-1%,·,·,i,·,·
Cc1ccc(NC(=O)CN2CCC(Cc3ccccc3)CC2)cc1S(=O)(=O)N(C)C,10%,12µM*,-54*,i,-14%,?
COc1ccc2nc(C)cc(Nc3ccccc3O)c2c1,0%,4%,?,?,·,-9%
